# Screening results as filed in PubChem BioAssay.
# RMI-FANCM inh – RMI-FANCM interaction inhibition; 70,000 compounds, 0.58% hits; FP signal (polarization) at 33 µM; Fluorescence polarization, RMI core complex with F-MM2 peptide; stronger effect = lower value; in the data active = FP signal below about 40
# Active calls of the source: *; ! = a repeat was not active. The sample as a whole holds a higher share of hits than the screen did.
SMILES,RMI-FANCM inh
Oc1c(Br)cc(Br)cc1C=Nc1ccc(-c2ccccc2)cc1,43
COc1ccc(CCS(=O)(=O)NCC2CCN(Cc3ccccc3)CC2)cc1,77
O=C(O)c1cncc(Cl)c1,57
CCC(CC)COC(=O)C(C#N)c1nc2ccccc2nc1N1CCCCC1 (stereo unspecified),48
O=C(CSCCS(=O)(=O)c1ccc(Cl)cc1)Nc1ccccc1Cl,58
Cc1c(-c2ccccc2)nnn1-c1ccccc1Oc1ccc(Cl)cc1Cl,55
COc1ccc(C2C(C#N)=C(N)OC3=C2C(=O)CC(C)(C)C3)cc1OCc1ccccc1 (stereo unspecified),60
CCCc1noc(C)c1C(=O)O,-5*
COc1ccc(NC(=O)c2c(N)c(C(=O)c3ccc(C(C)C)cc3)n3ccccc23)cc1,80
CCOC(=O)C1CCc2sc(N)nc21 (stereo unspecified),62
Cc1c(C(=O)N2CCN(C3c4ccccc4-c4ccccc43)CC2)cnn1-c1ccccc1,61
O=C(O)c1cc(O)ccc1O,62
Cc1ccc(CNC(=O)c2sc(=S)n(-c3cc(C)ccc3C)c2N)cc1,66
COc1ccc(C(=S)N2CCN(C(=O)c3cccs3)CC2)cc1,60
Cc1ccc(Cn2c(SCC(=O)Nc3ccc(C)cc3)nc3c(sc4ncccc43)c2=O)cc1,137
CC(C)NC(=O)N1CCC(c2nnc(C3CC3)s2)CC1,62
CC(C)c1cc(C(C)C)c(C(C)C)c([N+](=O)[O-])c1N,56
O=C1c2c(O)cccc2Cc2cccc(O)c21,-5*
COCCN1CCCc2ccc(NS(=O)(=O)c3cc(C)c(C)cc3OC)cc21,60
O=C(O)Cc1csc(NC(=O)c2ccc[nH]c2=O)n1,63
COc1ccc(-c2cn[nH]c2-c2ccc(OCCN3CCOCC3)c(C)c2O)cc1,57
COc1ccc2nc(-c3ccc(F)c(NC(=O)c4ccccc4C)c3)cn2n1,98
CCCC(=O)Nc1ccc(S(=O)(=O)Nc2ccc3c(c2)C(=O)NCCO3)cc1,65
OCCN1CCN(c2cc(-c3ccccc3)nc3c(-c4ccc(Cl)cc4)cnn23)CC1,28*
Cc1nn(C2CCS(=O)(=O)C2)c2nc(-c3cccs3)cc(C(=O)N3CCc4ccccc4C3)c12 (stereo unspecified),74
SMILES,RMI-FANCM inh
Cc1ccc(NC(=S)NC(C)(C)C)c([N+](=O)[O-])c1,50
O=C1C=C(Nc2ccccc2)CO1,56
COCCN1CCCc2ccc(N)cc21,-72*
CCOc1ccccc1NC(=O)CSc1ccc(-c2ccccc2OC)nn1,66
CC(C)(C)NC(=O)NCC(c1ccsc1)N1CCCC1 (stereo unspecified),65
Cc1c(S(=O)(=O)CCNC(=O)Nc2ccccc2Cl)c2ccccc2n1C,54
O=C(Cc1csc(SCc2ccc(Cl)cc2)n1)NCc1ccccn1,54
Cc1cc(C(=O)Nc2ccc3c(c2)OCCO3)on1,75
Cc1nc(SCC(=O)O)[nH]c(=O)c1C,71
CC(=O)CSc1nc(Nc2ccccc2)c2cnn(-c3ccccc3)c2n1,77
CC1CCN(C(C)CNC(=O)Nc2cccc(F)c2)CC1 (stereo unspecified),55
C=C(C)COc1ccc2oc(-c3ccc(OC)cc3)c(C(=O)Nc3ccccc3)c2c1,58
FC(F)(F)c1cc(-c2ccc(Cl)cc2)nc2cc(-c3ccccc3)nn12,55
O=c1c2scc(-c3cccc(Cl)c3)c2ncn1Cc1cc(=O)n2ccccc2n1,16*
Nc1ccc(C(=O)O)c2c(C(=O)O)cccc12,19*
CCCN1CCCc2cc(CCNS(=O)(=O)c3ccc(Br)cc3)ccc21,139
O=C(O)/C=C\C(=O)Nc1ccccc1OC(F)(F)F,53
Cc1coc(C)c1C(=O)O,57
COc1ccc(Cl)cc1NC(=O)Cn1cccn1,64
CCOC(=O)c1c(N=Cc2ccc(N(CC)CC)cc2O)sc2c1CCCC2,80
CCC(C(=O)Nc1cc(-c2cccs2)nn1-c1nc(C)c(C)c(=O)[nH]1)c1ccccc1 (stereo unspecified),61
COc1cn(CC(=O)NCc2ccc(C)cc2)c(CN2CCC(C)CC2)cc1=O,59
CCOC(=O)C1CCN(c2c(S(=O)(=O)c3ccccc3)cnc3ccc(OCC)cc23)CC1,61
CCOC(=O)c1cc(C#N)c2ccccn2c1=O,33*
O=c1ccc2cc(N=Cc3cc(Cl)cc(Cl)c3O)ccc2o1,30*
SMILES,RMI-FANCM inh
COc1cn(CC(=O)Nc2ccc(Br)cc2)c(CN2CCC(C)CC2)cc1=O,57
O=C(NCCCn1nc(-c2ccc(F)cc2)ccc1=O)c1ccc2c(c1)OCO2,66
CCNc1nc(SCc2ccc([N+](=O)[O-])cc2)nc2sc3c(c12)CCC(C)C3 (stereo unspecified),56
CC(C)(C)c1ccc(NC(=O)NNC(=O)c2cccn(Cc3cccc(F)c3)c2=O)cc1,63
COc1ccc2nc(-n3nc(C)cc3NC(=O)c3ccc(C#N)cc3)sc2c1,61
Cn1c(=O)c2c(O)c(C=Nc3cccc(Cl)c3Cl)c(=O)n(C)c2n(C)c1=O,45
CCN1CCCC1CNC(=O)c1cc(S(N)(=O)=O)ccc1OC (stereo unspecified),2*!
O=C(CSCc1ccc(Cl)cc1)Nc1ccc(F)cc1,68
COc1ccc(N2C(=O)C3C4C=CC(O4)C3C2=O)cc1 (stereo unspecified),56
CO/N=C(/C(=O)N[C@@H]1C(=O)N2C(C(=O)O)=C(C[N+]3(C)CCCC3)CS[C@H]12)c1csc(N)n1,50
Cc1ccc(OCCCC(=O)NCC(C)C)c(C)c1,66
CCn1c(=NC(=O)CSCC(=O)N2CCN(c3ccccc3)CC2)sc2cc(F)ccc21,62
O=C(NCCn1ncc2c(=O)n(Cc3cccc4ccccc34)cnc21)c1cc2ccccc2o1,89
Cc1onc(-c2ccccc2Cl)c1C(=O)Nc1ccc2c(c1)COCO2,1*
COc1ccc(S(=O)(=O)N=C2C=C(Nc3cccc(C)c3)C(=O)c3ccccc32)cc1,13*
CCn1c(=NC(=O)CCS(=O)(=O)c2ccccc2)sc2cc(Br)ccc21,59
CCN1CCC[C@H]1CNC(=O)c1c(OC)ccc(I)c1O,54
O=c1cc(O)n(Cc2ccco2)c(=S)[nH]1,26*
O=C(O)c1ccccc1C(=O)N1CCN(C2c3ccccc3-c3ccccc32)CC1,32*
COCC(=O)NCCOc1ccc2nnc(-c3ccccc3)n2n1,26*
CC(C)N1CCc2c(sc(NC(=O)CCS(=O)(=O)c3ccc(Cl)cc3)c2C(N)=O)C1,55
Cc1cc(C)c(C)c(S(=O)(=O)NCc2ccc(C(=O)N3CC(C)OC(C)C3)cc2)c1C (stereo unspecified),76
C[C@]12CCC3c4ccc(OC(=O)CCC(=O)O)cc4CCC3C1CCC2=O (stereo partly specified),53
Cc1nc2ccc(NC(=O)C(C)Oc3ccc4c(c3)OCO4)cc2c(=O)n1-c1ccccc1 (stereo unspecified),64
Cc1cccc(/C=C/C(=O)Nc2ncc(Cc3cccc(C(F)(F)F)c3)s2)c1,79
C=CCOC(=O)C(C#N)c1nc2ccccc2nc1N1CCN(c2ccccc2)CC1 (stereo unspecified),29*
CCC1CCCCN1S(=O)(=O)c1ccc(C(=O)Nc2nc(-c3cc4cccc(OC)c4o3)cs2)cc1 (stereo unspecified),19*
Nc1ccc(Oc2cccnc2)nc1,-6*
